Compound activity: PubChem, Sanford-Burnham Center for Chemical Genomics
KKLEB cytotox = cytotoxicity in KKLEB CF airway cells, primary screen, cytotoxicity control for CF NF-kB inhibitor project, cell-based, uHTS, fluorescence assay plates; KKLEB CF airway cells viability, ATPlite luminescence, overnight; stronger effect = lower value; cells stimulated with P. aeruginosa culture filtrate; activity change (cytotoxicity), % at 5 µM; 360,000 tested, 0.36% active;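 active = corrected activity change at or below -50% at 5 µM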
CF NFkB block = inhibitors of PAF-induced NF-kB signaling, primary screen, cell-based, GFP fluorescence, uHTS; 360,000 tested, 0.86% active; inhibition, % at 5 µM; KKLEB NF-kB-GFP reporter, GFP fluorescence overnight;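 active = at least 50% inhibition at 5 µM, scaled per plate between neutral and stimulator controls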;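 note: PAF is a Pseudomonas aeruginosa culture filtrate used as stimulus; plate controls were PAF-stimulated DMSO wells for no effect and unstimulated DMSO wells for full effect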
TWEAK-Fn14 inh = inhibitors of TWEAK-Fn14 signaling, primary screen, luciferase reporter cells, uHTS; 360,000 tested, 2% active; TWEAK-stimulated Fn14 reporter cells, luciferase luminescence, 8 h; inhibition, % at 10 µM; in the data active = inhibition above about 50%
Peg3 promoter = Peg3 promoter-driven luciferase inhibitors, primary screen, cell-based, HeLa, luciferase luminescence; inhibition, % at 20 µM; 360,000 tested, 1.7% active; HeLa PEG-Prom luciferase reporter, overnight; AID 588405, 2011;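 active = inhibition of at least 50% at 20 µM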
HIF-2a inh = HIF-2a reporter inhibitors, primary screen, luminescence, 786-0 RCC cells. 786-0 RCC cells HIF-2a reporter, luciferase luminescence, overnight. AID 624352, 2012. inhibition, % at 18.8 µM. 360,000 tested, 0.72% active;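 active = inhibition of the luminescence signal of 40% or more relative to plate controls, in a single-dose primary screen at 18.75 µM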
TROY signal inh = inhibitors of TROY-driven NF-kB signaling, primary screen, Q293 LMP1-TROYcd cells, NF-kB luciferase, uHTS; Q293 LMP1-TROYcd NF-kB luciferase reporter, 4 h; inhibition, % at 10 µM; 360,000 tested, 0.98% active; AID 1347056, 2019;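 active = compounds whose plate-normalised and pattern-corrected inhibition of the luciferase reporter signal at the single screening dose is 50% or more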
Starred values were filed as active, the others as inactive; · = not tested or not shown. Shown are actives, neighbours in structure and some others; about 4% of the full set was active somewhere.

SMILES | KKLEB cytotox | CF NFkB block | TWEAK-Fn14 inh | Peg3 promoter | HIF-2a inh | TROY signal inh
O=c1c([N+](=O)[O-])c(O)c2ccccc2n1Cc1ccccc1 | 7.0 | 5.3 | 23.0 | 14.5 | 1.5 | 9.3
CCCC(=O)Nc1nc(C)c(-c2csc(Nc3ccc(Cl)cc3)n2)s1 | -4.0 | 33.6 | -10.1 | 1.1 | 3.0 | -20.7
O=C1Nc2cc(C(=O)NCCCN3CCCC3)ccc2S/C1=C/c1cccc(Cl)c1 | 0.0 | 21.9 | -11.0 | 99.3* | -7.6 | 1.9
COc1ccc(/C(N)=N/OC(=O)CN(C)S(=O)(=O)c2ccc(C)cc2)cc1 | 1.3 | -1.8 | 68.3* | 6.8 | 7.7 | 17.4
CCCc1nnc(SCC(=O)Nc2ccc(OCC)cc2)n1N | -4.0 | -0.8 | 99.8* | 2.6 | 14.7 | -1.1
CCN1/C(=C/c2ccc3cccc(C)c3[n+]2CC)Sc2ccccc21 | -37.9 | -88.8 | 1.0 | 55.7* | 11.0 | 42.2
Cc1ccc(S(=O)(=O)N2CCN(c3ncnc4scc(-c5ccccc5)c34)CC2)cc1 | -5.9 | 9.4 | -3.1 | 8.4 | -3.6 | 1.7
Cc1ccc(NS(=O)(=O)c2cc(NC(=O)c3ccc4c(c3)NC(=O)CS4)ccc2C)c(C)c1 | 7.5 | -7.8 | 72.1* | 43.7 | 29.7 | 63.9*
Cc1cc(Cl)c(S(=O)(=O)N2CCSCC2)cc1OCC(=O)NC1CCCCC1 | 12.3 | 10.9 | 60.9* | 24.4 | 21.7 | 41.1
COc1ccc(C(C[N+](=O)[O-])c2c(C)cc3ccccn23)c(OC)c1 (stereo not given) | -11.2 | 17.1 | 25.2 | 17.7 | 33.7 | 1.9
CCCCc1nc(N2CCN(C(=O)c3ccco3)CC2)c(C#N)c2c1CCCC2 | -12.7 | -0.2 | -7.0 | 32.0 | -3.7 | 67.7*
CCCCC(=O)NC(c1cccc([N+](=O)[O-])c1)c1ccc2cccnc2c1O (stereo not given) | -22.2 | -0.8 | 13.3 | 57.9* | 8.9 | 13.1
CC/C(=N\Nc1ccc([N+](=O)[O-])cc1[N+](=O)[O-])c1ccc(O)cc1 | -6.8 | -14.7 | -20.7 | 24.7 | -2.6 | 17.9
COc1ccc(C)cc1Nc1n[n+](-c2ccccc2)c(-c2c(OC)ccc3ccccc23)s1 | -5.9 | 38.1 | 57.9* | 56.5* | -26.5 | 46.9
O=C(NC(Nc1nc2ccc([N+](=O)[O-])cc2s1)(C(F)(F)F)C(F)(F)F)c1cccnc1 | -47.5 | 54.9* | 51.4* | 12.4 | 11.7 | 14.8
O=C1/C(=C/c2ccccc2O)SC(=S)N1Cc1cccnc1 | 0.4 | 51.1* | 31.7 | 108.5* | 6.6 | 30.3
CCn1c(=NC(=O)CS(=O)(=O)c2ccc(F)cc2)sc2cccc(OC)c21 | -1.5 | 15.5 | 11.1 | -25.2 | -38.4 | 20.8
CO/N=C(/CS(=O)Cc1ccccc1Cl)c1ccc(Cl)cc1Cl (stereo not given) | -2.4 | 6.9 | 9.3 | 8.0 | 4.1 | 9.3
Cc1cccc(OCC(=O)Nc2nc3ccc([N+](=O)[O-])cc3s2)c1 | -7.1 | 28.1 | 1.0 | -14.1 | -28.8 | 58.6*
Clc1ccc(-c2cn3cc(Cl)ccc3n2)cc1 | -15.6 | -28.3 | 75.2* | -58.7 | -77.2 | 33.0
Cc1ccn2cc(-c3cc4ccccc4oc3=O)nc2c1 | -1.1 | -17.5 | 66.0* | -37.7 | -49.1 | -0.3
Cc1cccc(-n2ccnc2SCC(=O)Nc2ccc3c(c2)OCCO3)c1 | -2.9 | 1.3 | 5.7 | -67.5 | -74.3 | 51.2*
CCCCCCN1CCN(C2CN(Cc3cn(CCCC(=O)OC)nn3)S(=O)(=O)C2)CC1 (stereo not given) | · | · | -3.9 | · | 9.7 | -5.0
CS(=O)(=O)N1CCc2cc(-c3csc(NC(=O)Cc4ccccc4)n3)ccc21 | 9.3 | -32.6 | 57.9* | 5.2 | -27.4 | 49.9
NC(=S)NN=C1c2cc(Cl)ccc2-c2c1cc(Cl)cc2[N+](=O)[O-] | 5.9 | -183.0 | 101.1* | 25.4 | -24.9 | 47.0
SMILES | KKLEB cytotox | CF NFkB block | TWEAK-Fn14 inh | Peg3 promoter | HIF-2a inh | TROY signal inh
CC1(C)CC(N=Cc2c(O)n(Cc3ccc4c(c3)OCO4)c(=O)c3ccccc23)CC(C)(C)N1 | -8.8 | 4.6 | -25.3 | 82.3* | 4.7 | -14.3
CC(C)(CNS(=O)(=O)c1ccc2ccccc2c1)N1CCOCC1 | -0.1 | 30.9 | 18.1 | -3.2 | -3.4 | 4.1
CCc1ccccc1NS(=O)(=O)Cc1ccccc1 | -8.7 | -3.4 | 11.9 | 16.9 | 15.6 | -1.2
COc1ccccc1-c1cc(C(=O)NC2CCN(C)CC2)c2ccc(Cl)c(C)c2n1 | -31.5 | 12.6 | -65.0 | 105.3* | 7.2 | 6.0
Cn1c(=O)c2c(nc(NCc3ccc4c(c3)OCO4)n2Cc2ccc(F)cc2)n(C)c1=O | -5.7 | 3.4 | 18.7 | 55.9* | 18.0 | 34.0
O=C(CN1CCCCCC1)Nc1ccc(Br)cc1 | -14.9 | -21.5 | 1.5 | -22.5 | -68.0 | -29.7
CCCCCCSc1cccc(-c2nc3ccccn3c2NCc2ccccc2)c1 | -4.1 | 4.4 | -10.8 | 73.7* | -131.5 | -31.5
N=C1/C(=C/c2ccc(-c3cccc(C(=O)O)c3)o2)C(=O)N=C2SC=C(c3ccccc3)N12 | -1.8 | -5.9 | 9.1 | -43.4 | -14.7 | -24.5
COC(=O)c1c(C)oc2ccc(NS(=O)(=O)c3cccs3)cc12 | -1.6 | 16.3 | 21.4 | 14.4 | 19.5 | 24.5
CCSc1nc(-c2ccccc2)c(-c2ccccc2)n1CC(O)CO (stereo not given) | -2.3 | -2.4 | -0.6 | 10.1 | 24.5 | 12.4
Cc1cccc(OCC(=O)NCC(=O)N=Nc2c(O)[nH]c3ccc([N+](=O)[O-])cc23)c1 | 1.4 | -43.7 | -1.1 | 9.4 | 0.8 | -11.9
Cc1cccc(C(=O)OC2CCOC2=O)c1O (stereo not given) | 9.9 | 4.9 | 89.0* | -3.9 | 12.2 | -24.8
COc1ccc(CN2CCCC(CO)(Cc3cccc(Cl)c3)C2)cc1OC (stereo not given) | -13.1 | 19.3 | 11.3 | 26.1 | 20.4 | 13.0
C#CCNC(=O)C1=C[C@@H](c2ccc(C(F)(F)F)cc2)C[C@@H](OCc2ccc(CO)cc2)O1 | -16.7 | 6.1 | -3.6 | -24.3 | -23.5 | -33.7
O=[N+]([O-])c1c(NCCCO)cc(SCc2ccco2)c2nonc12 | -10.9 | 6.2 | -6.6 | 15.8 | 21.8 | 11.8
O=C(CSCC(=O)N1CCCCC1)Nc1nc(-c2ccc(Cl)s2)cs1 | 12.9 | -12.9 | 68.5* | -263.9 | -208.3 | 45.0
